Test results published in PubChem BioAssay AID504327 (National Center for Advancing Translational Sciences (NCATS), 2011).
“And” between values parts separate entries of the source, which are not always exact repeats. Equal values may be shown once. About 820 (0.21%) of roughly 390,000 compounds were called active. Not shown: some 3% with an inconclusive outcome. Calls follow the shape of the dose curve; as a rule, active = well fitted inhibition curve with a large enough effect; inconclusive = small, poorly fitted or top-dose-only effect, or another doubt; inactive = no such curve, though single readings can be large or run the other way. The sample as a whole holds a higher share of actives than the screen did. Some structures have more than one record in an assay (separate samples or runs), and their calls can disagree.

Biological target: Histone acetyltransferase KAT2A (Homo sapiens) (UniProt Q92830)
Sequence (Q92830 whole entry, looked up): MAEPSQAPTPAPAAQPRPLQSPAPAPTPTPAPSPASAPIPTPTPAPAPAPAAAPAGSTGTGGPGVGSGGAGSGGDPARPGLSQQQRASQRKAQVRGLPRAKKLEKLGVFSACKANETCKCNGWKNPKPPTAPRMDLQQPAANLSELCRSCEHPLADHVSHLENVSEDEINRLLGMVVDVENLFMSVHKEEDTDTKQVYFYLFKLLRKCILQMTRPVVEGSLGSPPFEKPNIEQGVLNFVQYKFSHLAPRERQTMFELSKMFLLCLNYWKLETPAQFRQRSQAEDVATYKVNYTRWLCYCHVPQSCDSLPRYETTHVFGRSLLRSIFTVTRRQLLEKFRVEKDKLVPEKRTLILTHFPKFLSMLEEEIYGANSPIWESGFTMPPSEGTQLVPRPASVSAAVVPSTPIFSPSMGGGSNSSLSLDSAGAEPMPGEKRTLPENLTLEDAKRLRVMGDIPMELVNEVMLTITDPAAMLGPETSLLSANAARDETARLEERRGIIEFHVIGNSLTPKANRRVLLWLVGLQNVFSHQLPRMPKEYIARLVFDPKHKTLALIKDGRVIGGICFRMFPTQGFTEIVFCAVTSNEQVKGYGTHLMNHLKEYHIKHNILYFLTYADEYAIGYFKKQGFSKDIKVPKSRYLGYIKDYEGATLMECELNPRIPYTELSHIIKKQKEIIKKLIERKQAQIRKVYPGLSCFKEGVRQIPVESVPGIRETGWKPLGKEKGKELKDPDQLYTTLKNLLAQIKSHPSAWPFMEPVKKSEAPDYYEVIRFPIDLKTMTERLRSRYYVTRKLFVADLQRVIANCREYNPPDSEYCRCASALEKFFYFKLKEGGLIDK
Assay: qHTS Assay for Inhibitors of GCN5L2
Conditions: GCN5L2 HAT assay, ThioGlo1 CoA-SH fluorescence; series mostly up to 58.9 µM; activity change, negative = inhibition: at the top concentration
Excerpt: Histone acetyltransferase (HAT) enzymes transfer a […] group from acetyl-coenzyme A to the epsilon-amino group of conserved lysine residues of N-terminal histone tails. Acetylation results in charge neutralization of this positively charged amino acid, decreasing interactions with the […] backbone and making the DNA more accessible for transcription. HATs have been recognized as an emerging drug target for treatment of cancer, diabetes, asthma, chronic obstructive pulmonary disease, cardiac disease, and viral infection. Protein identified with HAT activity include the […] like 2 (GCN5L2, a.ka. Histone acetyltransferase KAT2A) which acetylates histone H3 at Lys9, 14, 18, 13, and to lesser extent histones H4 and H2B. This activates transcription of the gene by modulating chromatin structure and installing the acetyllysine recognition mark for bromodomain-containing coactivator proteins.
A quantitative high throughput screen was developed to identify small molecule inhibitors. The assay is based on the principle that it measures formation of reduced CoA with the pro-fluorescent maleimide derivative ThioGlo1 that becomes fluorescent upon reaction with the free thiol of CoA.
A large number of artifacts are expected in this primary screen, compounded by the assay format (fluorescent artifacts) and by the high top concentration tested for each substance. This BioAssay data deposition should be used with caution, and counterscreen and secondary assay validation is essential since very few actives from the primary screen are expected to be true inhibitors of GCN5L2.
[2] Yasgar, et al. Compound Management for Quantitative High-Throughput Screening. JALA. 2008 Apr;13(2):79-89.
[3] Inglese, et al. Quantitative high-throughput screening: a titration-based approach that efficiently identifies biological activities in large chemical libraries. Proc Natl Acad Sci. 1;103(31):11473-8. 2006. PMID: 16864780
NIH Molecular Libraries Probe Production Network [MLPCN]
NIH Chemical Genomics Center [NCGC]
Structural Genomics Consortium (SGC)
To each well of a 1,536w plate, 3ul of GCN5L2 (final concentration 20nM, in 50mM HEPES, 0.1mM EDTA (pH 7.5), 0.01% Tween-20 buffer) are added using a Kalypsys dispenser. Only buffer is added to some wells as a control. A Kalypsys pin-tool transferred 23nl of library compound solution in DMSO to each well, as well as the control inhibit garcinol. . Following a 15 min incubation of enzyme with compounds at room temperature, 1ul mixture of ThioGlo1 (50uM final), H3(1-25) peptide (75uM final), and Acetyl-CoA (70uM final) is added. Plates are read immediately on the ViewLux (PerkinElmer) (Ex340nm/Em540nm) for a 0 min read, incubated for 20 min at room temperature, and read again on the ViewLux with the same settings. The initial read was carried out to identify compounds that are potentially fluorescent.
% is scaled to controls: 0 for no effect and ±100 for the full control effect; potency is read from the fitted curve at half-maximal effect.

Row | SMILES | activity change, negative = inhibition | Potency
1 | CCCCCCn1nnc2sc(-c3ccccc3)cc2c1=O | 6.09% (inactive) | –
2 | O=C1OCCN1C(=O)[C@H]1[C@H](c2ccc(Cl)cc2)C(c2cccc(Cl)c2)=NN1c1ccc(Br)cc1 | – | inactive and 12.6 µM (active)
3 | COc1ccccc1-c1cc(NCc2cccs2)ncn1 | -5.87% (inactive) | –
4 | C=C1/C(=C\C=C2\CCCC3(C)C2CCC3C(C)/C=C/C(O)C2CC2)CC(O)CC1O (stereo not drawn) | -17% (inactive) | –
5 | NNc1nnc(NN)c2ccccc12 | -1.8% (inactive) | –
6 | CC(C)Cn1c(=O)c2ccccc2n2c(-c3cccc(Cl)c3)nnc12 | -8.17% (inactive) | –
7 | Cc1ccc(S(=O)(=O)N2CCCCC2)cc1NC(=O)c1cccnc1 | -1.42% (inactive) | –
8 | Cc1ccccc1CSCCNC(=O)c1ccc(Cl)c(S(=O)(=O)N2CCOCC2)c1 | 2.44% (inactive) | –
9 | Nc1nc2c(ncn2[C@@H]2O[C@H](COP(=O)(O)OP(=O)(O)OP(=O)(O)O)[C@@H](O)C2O)c(=O)[nH]1 (stereo partly drawn) | – | inactive
10 | CC1(C)OC2CC3C4CCC5=CC(=O)CCC5(C)C4(F)C(O)CC3(C)[C@]2(C(=O)CCl)O1 (stereo partly drawn) | 4.95% (inactive) | –
11 | Oc1c(Cl)cc(Cl)c(Cl)c1Cc1c(O)c(Cl)cc(Cl)c1Cl | – | 12.6 µM (active)
12 | O=c1c(CCc2ccccc2)nc2cnc(N3CCNCC3)nc2n1Cc1cccs1 | -17.2% (inactive) | –
13 | O=c1ccn([C@@H]2O[C@H](COP(=O)(O)OP(=O)(O)OP(=O)(O)O)[C@@H](O)[C@H]2O)c(=O)[nH]1 | 2.08% (inactive) | –
14 | COc1ccc(CC(N)C(=O)NC2C(O)[C@H](n3cnc4c(N(C)C)ncnc43)O[C@@H]2CO)cc1 (stereo partly drawn) | 4.59% (inactive) | –
15 | O=C(O)C(O)[C@@](O)(Cc1ccc(O)cc1)C(=O)O (stereo partly drawn) | 1.54% (inactive) | –
16 | COc1ccc(CNC(=O)C(Cc2ccccc2)n2cccc2)cc1 (stereo not drawn) | -4.02% (inactive) | –
17 | O=c1cc(-c2ccccc2)n2c(SCc3ccccc3)nnc2[nH]1 | -22.5% (inactive) | –
18 | Cc1cc2oc(=O)cc(-c3ccccc3)c2c(C)c1/C=C/c1ccc(F)cc1 | 7.85% [at 88.6 µM] (inactive) | –
19 | CC(O)COc1ccccc1 (stereo not drawn) | -19.1% (inactive) | –
20 | C=C(C)C1CC=C(C)C(O)C1 (stereo not drawn) | 6.72% (inactive) | –
21 | COc1c2c(cc3occ(-c4ccc5c(c4)OCO5)c(=O)c13)OC(C)(C)C=C2 | -15.3% (inactive) | –
22 | CC(C)c1cnc(NC(=O)Cc2ccccc2)s1 | -7.71% (inactive) | –

Row | SMILES | activity change, negative = inhibition | Potency
23 | O=C(Oc1cc(OC(=O)c2ccccc2)c2c(c1)OC(c1ccc(OC(=O)c3ccccc3)c(OC(=O)c3ccccc3)c1)[C@@H](OC(=O)c1ccccc1)C2)c1ccccc1 (stereo partly drawn) | 6.73% (inactive) | –
24 | CC(C)(O/N=C(\C(=O)N[C@@H]1C(=O)N2C(C(=O)[O-])=C(C[n+]3ccccc3)CS[C@@H]12)c1csc(N)n1)C(=O)O | -8.44% [at 21.4 µM] (inactive) | –
25 | COc1cccc(Cn2c(=O)cnc3cncnc32)c1 | -10.4% (inactive) | –
26 | CC(N)(C(=O)O)c1ccc(-c2nn[nH]n2)cc1 (stereo not drawn) | 2.68% (inactive) | –
27 | CC(C)(O)c1ccccc1CC[C@H](SCC1(CC(=O)O)CC1)c1cccc(/C=C/c2ccc3ccc(Cl)cc3n2)c1 | – | 20 µM (active)
28 | CC1C(O)CC2C(C(=O)O)=CO[C@@H](O[C@H]3OC(CO)C(O)C(O)C3O)C21 (stereo partly drawn) | 2.16% (inactive) | –
29 | O=C(c1ccc(S(=O)(=O)N2CCCC2)cc1)N1CCN(c2ccccc2F)CC1 | -15.7% (inactive) | –
30 | O=c1[nH]c(=S)[nH]c2[nH]c(=S)[nH]c12 | – | 4.47 µM (active) and 3.55 µM (active)
31 | O=C(Nc1c(C(=O)N2CCCCC2)cnn1-c1ccccc1)c1ccco1 | – | 17.8 µM (active)
32 | COc1cccc(Nc2ncc3ncc(=O)n(C4CC4)c3n2)c1 | -6.14% (inactive) | –
33 | NCCC(=O)c1ccccc1N | -13.8% (inactive) | –
34 | O=P(O)(O)OC[C@H](O)CO | -2.51% (inactive) | –
35 | COCC(=O)N1CCC2(CCCN(c3ccccc3)C2)CC1 | 3.62% (inactive) | –
36 | COC(=O)N1CCC2(CCCN(c3ccncc3)C2)CC1 | -8.99% (inactive) | –
37 | O=c1cc(-c2ccc(O)cc2)oc2c([C@@H]3O[C@H](CO)[C@@H](O)[C@H](O)[C@H]3O)c(O)cc(O)c12 | -14.1% (inactive) | –
38 | CCc1nc(-c2cc(S(=O)(=O)N3CCN(c4ccc(OC)cc4)CC3)ccc2OC)no1 | – | 25.1 µM (active)
39 | O=C(Cc1ccccc1)Nc1c(C(=O)N2CCCCCC2)cnn1-c1ccccc1 | – | inactive
40 | COc1ccc(NC(=O)N2CC3(CCN(C(C)=O)CC3)C2)cc1 | -3.46% (inactive) | –
41 | NC(=O)c1sc(-c2ccsc2)cc1N | – | inactive
42 | CCOC(=O)C1C/C(=C\C(C)=O)c2cccc(C(F)(F)F)c2O1 (stereo not drawn) | 8.45% [at 88.6 µM] (inactive) | –
43 | NC(=O)C(=O)N/N=C/c1ccc([N+](=O)[O-])o1 | 16.5% (inactive) | –
